# Measured values taken from PubChem BioAssay (EPA / NIEHS).
# Results filed as inconclusive are left out. Where a structure was tested more than once in an assay, its records may differ in their call. The source made the active and inactive calls. Rule for the calls, unless noted: active = hit-call score of the fitted dose curve at least 0.9, where 1 is the maximum; inactive = score below 0.9.
# Key:
# [1] = ATG_PBREM_CIS: Attagene CIS-FACTORIAL HepG2 Assay for human Phenobarbital-responsive Enhancer Module (PBREM) (AID 2282955); conditions: HepG2 PBREM cis-reporter, Attagene multiplexed transcription; actives raise or lower the signal
# Summary of the method: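 After a 24 h incubation with test chemical, transfected HepG2 cells yield total RNA; reporter-specific RT-PCR products are fluorescently labelled, HpaI-digested and resolved by capillary electrophoresis against ROX size standards.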
# [2] = target: Paired box protein Pax-6 (Homo sapiens) (UniProt P26367); assay: ATG_Pax6_CIS: Attagene CIS-FACTORIAL HepG2 Assay for human Paired Box 6 (PAX6) (AID 2282956); conditions: HepG2 CIS-FACTORIAL PAX6 reporter transcription, RNA readout; actives raise or lower the signal
# Summary of the method: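 Read-out is reporter transcript level, measured by RT-PCR with fluorescent primer extension and capillary electrophoresis after 24 h dosing of transfected HepG2 cells. Activity in either direction fitted relative to DMSO control.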
# [3] = ATG_PXRE_CIS: Attagene CIS-FACTORIAL HepG2 Assay for human Pregnane X Receptor Element (PXRE) (AID 2282957); conditions: HepG2 Attagene CIS-FACTORIAL PXRE reporter, mRNA; actives raise or lower the signal
# Summary of the method: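 Bidirectional activity, baselined to DMSO, derived from reporter mRNA fluorescence (RT-PCR plus capillary electrophoresis) in HepG2 cells bearing cis-promoter reporter units, 24 h exposure.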
# [4] = ATG_PPRE_CIS: Attagene CIS-FACTORIAL HepG2 Assay for human Peroxisome Proliferator-activated Response Element (PPRE) (AID 2282958); conditions: HepG2 PPRE cis-element reporter, Attagene transcription factor profiling; actives raise or lower the signal
# Summary of the method: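 Multiplexed reporter transcription units under cis-regulatory promoters were transfected into HepG2 cells to capture endogenous factor activity. A 24 h incubation preceded RNA isolation and fluorescent RT-PCR fragment analysis.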
# [5] = ATG_RORE_CIS: Attagene CIS-FACTORIAL HepG2 Assay for human RAR-related Orphan Receptor Element (RORE) (AID 2282959); conditions: HepG2 Attagene cis-factorial RORE reporter, mRNA; actives raise or lower the signal
# Summary of the method: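 Fluorescence intensity of reporter-specific cDNA fragments, separated by capillary electrophoresis, gives the signal. Source: HepG2 liver cells transiently transfected with cis-element reporters and exposed 24 h; DMSO-normalized bidirectional fit.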
# [6] = ATG_Sox_CIS: Attagene CIS-FACTORIAL HepG2 Assay for human SRY-box transcription factor (SOX) (AID 2282960); conditions: HepG2 Attagene cis-factorial SOX reporter, mRNA; actives raise or lower the signal
# Summary of the method: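 After 24 h of chemical treatment, transfected HepG2 reporter cells are lysed for total RNA. Transcript levels come from RT-PCR with labelled primer extension and capillary electrophoresis, analysed bidirectionally versus DMSO.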
# [7] = target: Transcription factor Sp1 (Homo sapiens) (UniProt P08047); assay: ATG_Sp1_CIS: Attagene CIS-FACTORIAL HepG2 Assay for human Specificity Protein 1 (Sp1) (AID 2282961); conditions: HepG2 Sp1 cis-reporter transcription, actives raise or lower the signal
# Summary of the method: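 Sp1-driven reporter mRNA, read as capillary electrophoresis fluorescence after RT-PCR, in transiently transfected HepG2 cells dosed for 24 h; signal change in either direction relative to DMSO.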
# [8] = ATG_SREBP_CIS: Attagene CIS-FACTORIAL HepG2 Assay for human Sterol Regulatory Element Binding (SREBP) (AID 2282962); conditions: HepG2 Attagene cis-factorial SREBP reporter, mRNA; actives raise or lower the signal
# Summary of the method: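 Endogenous SREBP activity read as cis-element-driven reporter transcript in transiently transfected HepG2, 24 h post-dosing; quantified via RT-PCR plus capillary electrophoresis of fluorescent fragments. Gain or loss of signal fitted relative to DMSO baseline.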
# [9] = target: Signal transducer and activator of transcription 3 (Homo sapiens) (UniProt P40763); assay: ATG_STAT3_CIS: Attagene CIS-FACTORIAL HepG2 Assay for human Signal Transducer and Activator of Transcription 3 (STAT3) (AID 2282963); conditions: HepG2, Attagene cis-factorial STAT3 reporter transcription; actives raise or lower the signal
# Summary of the method: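 Fluorescence intensity of 6-FAM-labelled reporter fragments, separated by capillary electrophoresis after RT-PCR, gave the signal. Cells were HepG2 transfected with cis-element reporter units and treated 24 h; fitting was bidirectional relative to DMSO.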
# [10] = ATG_TA_CIS: Attagene CIS-FACTORIAL HepG2 Assay for human TA Basal Promoter (AID 2282964); conditions: HepG2 Attagene CIS-factorial TA basal promoter reporter; actives raise or lower the signal
# Summary of the method: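 HepG2 cells transiently transfected with multiple reporter units under cis promoter elements, reporting endogenous transcription factor activity; this endpoint tracks the TA basal promoter as background control. Reporter mRNA after 24 h dosing measured by RT-PCR/capillary electrophoresis; bidirectional fits versus DMSO.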
# [11] = ATG_TCF_b_cat_CIS: Attagene CIS-FACTORIAL HepG2 Assay for human T-Cell-Factor with beta-catenin (TCF/b-cat) (AID 2282965); conditions: HepG2 TCF/beta-catenin cis-reporter transcription, actives raise or lower the signal
# Summary of the method: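 HepG2 cells transiently transfected with cis-promoter-driven multiplexed reporter units; reporter mRNA measured 24 h after dosing by RT-PCR, FAM labelling, HpaI digestion and capillary electrophoresis. Bidirectional fitting relative to DMSO baseline.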
# [12] = ATG_TAL_CIS: Attagene CIS-FACTORIAL HepG2 Assay for human TAL Basal Promoter (AID 2282966); conditions: HepG2 Attagene cis-factorial TAL promoter reporter; actives raise or lower the signal;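 note: background control endpoint measuring basal TAL promoter reporter mRNA not a specific factor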
# Summary of the method: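 Human hepatoma HepG2 cells, transfected with promoter-regulated reporter units, were treated 24 h. Reporter transcript levels, measured through RT-PCR and capillary electrophoresis, were fitted for gain or loss relative to DMSO.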
# [13] = ATG_TGFb_CIS: Attagene CIS-FACTORIAL HepG2 Assay for human Transforming Growth Factor (TGF) (AID 2282967); conditions: HepG2 Attagene CIS TGFb reporter, mRNA transcription; actives raise or lower the signal
# Summary of the method: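 HepG2 cells transiently transfected with cis-promoter-driven multiple reporter units measure endogenous TF activity; reporter mRNA quantified at 24 h by RT-PCR, FAM labeling, HpaI digestion and capillary electrophoresis. Bidirectional fit vs DMSO.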
# [14] = ATG_VDRE_CIS: Attagene CIS-FACTORIAL HepG2 Assay for human Vitamin D Receptor Element (VDRE) (AID 2282968); conditions: HepG2 VDRE cis-reporter transcription, actives raise or lower the signal
# Summary of the method: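 Compounds were applied for 24 h to HepG2 cells transfected with promoter-regulated reporter units. Total RNA was reverse-transcribed, and reporter amplicons were fluorescently labelled and sized by capillary electrophoresis.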
# [15] = target: Nuclear receptor subfamily 1 group I member 3 (Homo sapiens) (UniProt Q14994); assay: ATG_CAR_TRANS: Attagene TRANS-FACTORIAL HepG2 Assay for human Constitutive Androstane Receptor (CAR) (AID 2282969; active = hit-call score of the fitted dose curve at least 0.9, where 1 is the maximum;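 note: activators raise reporter mRNA above DMSO so AC50 marks induction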); conditions: HepG2 Attagene TRANS-FACTORIAL CAR reporter
# Summary of the method: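 Transiently transfected HepG2, multiplex TRANS reporters (CAR-Gal4 chimera driving GAL4-UAS reporter). 24 h dosing. Readout: reporter transcript by RT-PCR + capillary electrophoresis, fluorescence intensity; positive direction vs DMSO.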
# [16] = target: Estrogen receptor (Homo sapiens) (UniProt P03372); assay: ATG_ERa_TRANS: Attagene TRANS-FACTORIAL HepG2 Assay for human Estrogen Receptor alpha (ERa) (AID 2282970; active = hit-call score of the fitted dose curve at least 0.9, where 1 is the maximum); conditions: HepG2 Attagene TRANS ERa GAL4 reporter, mRNA
# Summary of the method: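 Signal derives from fluorescence of labelled reporter PCR fragments separated by capillary electrophoresis. HepG2 cells transiently carrying multiple GAL4-UAS reporter units were treated 24 hours, and induction above DMSO baseline was fitted as activity.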
# [17] = target: X-box-binding protein 1 (Homo sapiens) (UniProt P17861); assay: ATG_Xbp1_CIS: Attagene CIS-FACTORIAL HepG2 Assay for human X-box Binding Protein 1 (XBP1) (AID 2282972); conditions: HepG2 XBP1 cis-element reporter, Attagene multiplex; actives raise or lower the signal
# Summary of the method: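 Reporter transcripts were quantified by RT-PCR with fluorescent primer extension and capillary electrophoresis after 24 h chemical exposure. Cells: transiently transfected HepG2 carrying cis-regulated reporter constructs; data fitted bidirectionally relative to DMSO.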
# [18] = target: Steroid hormone receptor ERR1 (Homo sapiens) (UniProt P11474); assay: ATG_ERRa_TRANS: Attagene TRANS-FACTORIAL HepG2 Assay for human Estrogen-Related Receptor alpha (ERRa) (AID 2282971; active = hit-call score of the fitted dose curve at least 0.9, where 1 is the maximum); conditions: HepG2 Attagene TRANS reporter, ERRa transactivation
# Summary of the method: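 Signal gain relative to DMSO for an ERRa-Gal4 chimeric receptor, read as reporter mRNA by RT-PCR/capillary electrophoresis. Human HepG2 liver cells, transient multiplex reporter transfection, 24 h chemical exposure.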
# [19] = ATG_GAL4_TRANS: Attagene TRANS-FACTORIAL HepG2 Assay for GAL4 (Internal Marker) (AID 2282976; active = hit-call score of the fitted dose curve at least 0.9, where 1 is the maximum); conditions: HepG2 Attagene TRANS GAL4 internal marker reporter
# Summary of the method: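 Liver HepG2 line bearing multiplexed GAL4-UAS reporter constructs; 24 h chemical treatment. Transcripts were quantified as fluorescent fragments on capillary electrophoresis after RT-PCR and HpaI cut, with activity fitted upward from DMSO.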
# [20] = ATG_M_19_TRANS: Attagene TRANS-FACTORIAL HepG2 Assay for M19 Transcription Factor (Internal Marker) (AID 2282974; active = hit-call score of the fitted dose curve at least 0.9, where 1 is the maximum); conditions: HepG2 Attagene TRANS-FACTORIAL M19 internal marker reporter
# Summary of the method: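 Measured here: internal-marker reporter transcript from HepG2 cells transfected with MRTUs, harvested at 24 h. cDNA PCR products were 6-FAM labelled by primer extension, cut with HpaI for 2 h at 37 C, and resolved by CE.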
# Chain of Estrogen receptor (Homo sapiens) (P03372 whole entry, looked up, the tested form may be a part): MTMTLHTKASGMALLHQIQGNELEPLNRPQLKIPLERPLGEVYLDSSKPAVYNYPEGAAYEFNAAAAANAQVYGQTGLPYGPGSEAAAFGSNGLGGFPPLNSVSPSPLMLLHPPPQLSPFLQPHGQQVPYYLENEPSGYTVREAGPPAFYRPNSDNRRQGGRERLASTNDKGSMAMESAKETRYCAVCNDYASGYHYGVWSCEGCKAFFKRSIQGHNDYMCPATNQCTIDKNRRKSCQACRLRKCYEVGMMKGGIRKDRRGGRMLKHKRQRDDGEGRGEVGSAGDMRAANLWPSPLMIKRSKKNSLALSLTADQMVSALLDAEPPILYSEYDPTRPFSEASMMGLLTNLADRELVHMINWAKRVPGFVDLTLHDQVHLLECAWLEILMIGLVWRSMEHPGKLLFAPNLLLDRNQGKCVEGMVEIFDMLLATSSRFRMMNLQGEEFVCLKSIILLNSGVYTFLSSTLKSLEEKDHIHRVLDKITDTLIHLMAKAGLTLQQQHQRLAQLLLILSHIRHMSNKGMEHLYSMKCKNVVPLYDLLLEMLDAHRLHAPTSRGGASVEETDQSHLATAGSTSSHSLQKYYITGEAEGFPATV
# Chain of Transcription factor Sp1 (Homo sapiens) (P08047 whole entry, looked up): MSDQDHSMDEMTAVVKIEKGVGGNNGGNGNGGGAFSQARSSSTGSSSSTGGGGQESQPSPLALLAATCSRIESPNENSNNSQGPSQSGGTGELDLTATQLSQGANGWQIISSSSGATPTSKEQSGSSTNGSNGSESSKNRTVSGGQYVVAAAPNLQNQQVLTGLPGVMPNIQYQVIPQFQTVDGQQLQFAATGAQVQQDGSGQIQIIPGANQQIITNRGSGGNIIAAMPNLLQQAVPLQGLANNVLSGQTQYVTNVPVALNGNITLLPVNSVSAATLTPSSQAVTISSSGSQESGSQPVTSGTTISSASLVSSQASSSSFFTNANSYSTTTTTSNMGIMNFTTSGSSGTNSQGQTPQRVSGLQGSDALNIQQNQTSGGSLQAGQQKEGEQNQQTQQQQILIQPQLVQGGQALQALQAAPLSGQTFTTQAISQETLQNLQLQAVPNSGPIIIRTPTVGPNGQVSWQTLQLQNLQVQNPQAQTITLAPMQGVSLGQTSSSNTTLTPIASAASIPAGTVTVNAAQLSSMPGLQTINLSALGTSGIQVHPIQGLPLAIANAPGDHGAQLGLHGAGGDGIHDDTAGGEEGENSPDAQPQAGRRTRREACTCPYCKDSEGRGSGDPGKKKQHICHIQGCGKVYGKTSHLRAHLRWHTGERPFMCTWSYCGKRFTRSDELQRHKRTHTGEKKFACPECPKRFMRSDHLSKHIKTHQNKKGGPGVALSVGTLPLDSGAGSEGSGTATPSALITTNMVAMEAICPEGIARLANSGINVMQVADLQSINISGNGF
# Chain of Nuclear receptor subfamily 1 group I member 3 (Homo sapiens) (Q14994 whole entry, looked up, the tested form may be a part): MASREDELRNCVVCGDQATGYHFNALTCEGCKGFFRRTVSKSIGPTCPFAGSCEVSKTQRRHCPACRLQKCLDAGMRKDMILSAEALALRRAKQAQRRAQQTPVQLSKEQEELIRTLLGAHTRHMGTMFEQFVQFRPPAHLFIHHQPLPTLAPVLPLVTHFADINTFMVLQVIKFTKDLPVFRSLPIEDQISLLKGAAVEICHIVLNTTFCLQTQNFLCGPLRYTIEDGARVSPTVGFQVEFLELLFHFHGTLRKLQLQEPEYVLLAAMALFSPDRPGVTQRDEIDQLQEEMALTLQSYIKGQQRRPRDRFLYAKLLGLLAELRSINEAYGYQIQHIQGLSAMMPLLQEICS
# Chain of Paired box protein Pax-6 (Homo sapiens) (P26367 whole entry, looked up): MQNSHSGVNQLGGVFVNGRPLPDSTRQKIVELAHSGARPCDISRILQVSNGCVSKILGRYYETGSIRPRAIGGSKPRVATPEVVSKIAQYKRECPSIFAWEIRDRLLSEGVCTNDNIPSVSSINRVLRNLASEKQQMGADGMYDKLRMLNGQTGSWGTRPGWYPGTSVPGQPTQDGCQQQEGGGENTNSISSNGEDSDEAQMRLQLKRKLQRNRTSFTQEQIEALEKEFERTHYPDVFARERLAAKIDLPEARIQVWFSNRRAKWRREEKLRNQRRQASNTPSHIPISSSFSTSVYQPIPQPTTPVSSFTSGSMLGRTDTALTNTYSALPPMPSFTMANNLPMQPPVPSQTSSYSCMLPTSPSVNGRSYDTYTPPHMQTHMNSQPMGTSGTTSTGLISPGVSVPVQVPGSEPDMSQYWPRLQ
# Chain of Steroid hormone receptor ERR1 (Homo sapiens) (P11474 whole entry, looked up, the tested form may be a part): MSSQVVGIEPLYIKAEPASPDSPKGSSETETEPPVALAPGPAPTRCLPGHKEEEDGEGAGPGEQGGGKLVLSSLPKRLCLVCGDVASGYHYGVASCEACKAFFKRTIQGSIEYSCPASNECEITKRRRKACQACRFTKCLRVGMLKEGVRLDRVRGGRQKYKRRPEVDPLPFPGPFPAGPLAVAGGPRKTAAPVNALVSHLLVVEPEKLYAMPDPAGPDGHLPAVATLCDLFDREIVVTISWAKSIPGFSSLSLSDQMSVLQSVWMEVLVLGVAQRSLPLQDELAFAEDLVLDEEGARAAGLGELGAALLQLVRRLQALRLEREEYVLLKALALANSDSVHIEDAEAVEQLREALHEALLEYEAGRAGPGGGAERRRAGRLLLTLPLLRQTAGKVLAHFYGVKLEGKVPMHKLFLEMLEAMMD
# Chain of Signal transducer and activator of transcription 3 (Homo sapiens) (P40763 whole entry, looked up, the tested form may be a part): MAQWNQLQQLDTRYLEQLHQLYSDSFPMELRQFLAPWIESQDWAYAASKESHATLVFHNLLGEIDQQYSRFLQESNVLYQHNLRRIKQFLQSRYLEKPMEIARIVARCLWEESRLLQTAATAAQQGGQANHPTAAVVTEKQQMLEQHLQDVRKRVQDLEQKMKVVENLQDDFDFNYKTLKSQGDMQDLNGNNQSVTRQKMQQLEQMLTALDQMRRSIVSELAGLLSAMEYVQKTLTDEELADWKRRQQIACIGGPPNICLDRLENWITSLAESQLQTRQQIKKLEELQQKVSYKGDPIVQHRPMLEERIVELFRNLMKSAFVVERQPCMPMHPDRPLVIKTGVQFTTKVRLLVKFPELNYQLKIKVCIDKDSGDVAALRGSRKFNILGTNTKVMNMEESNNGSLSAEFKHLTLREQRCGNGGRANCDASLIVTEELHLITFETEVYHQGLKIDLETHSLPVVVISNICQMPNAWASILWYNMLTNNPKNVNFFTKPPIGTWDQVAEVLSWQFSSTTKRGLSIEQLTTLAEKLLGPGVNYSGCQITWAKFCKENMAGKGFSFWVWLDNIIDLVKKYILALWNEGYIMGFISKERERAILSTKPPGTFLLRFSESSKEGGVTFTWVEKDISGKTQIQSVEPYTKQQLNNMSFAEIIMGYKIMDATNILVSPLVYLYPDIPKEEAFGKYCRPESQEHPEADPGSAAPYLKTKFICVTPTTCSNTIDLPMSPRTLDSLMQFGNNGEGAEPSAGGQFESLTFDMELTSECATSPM
# Chain of X-box-binding protein 1 (Homo sapiens) (P17861 whole entry, looked up): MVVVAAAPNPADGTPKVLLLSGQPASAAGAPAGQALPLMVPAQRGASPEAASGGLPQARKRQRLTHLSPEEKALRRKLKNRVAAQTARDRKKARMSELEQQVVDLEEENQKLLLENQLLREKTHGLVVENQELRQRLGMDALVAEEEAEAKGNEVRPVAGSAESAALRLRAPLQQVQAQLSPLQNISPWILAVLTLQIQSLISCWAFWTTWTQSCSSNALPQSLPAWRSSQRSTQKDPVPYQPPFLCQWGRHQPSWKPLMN
smiles,measurement,setting,value
CCCCCCOC(=O)c1ccccc1,outcome,[1],inactive
same,outcome,[2],inactive
same,outcome,[3],inactive
same,outcome,[4],inactive
same,outcome,[5],inactive
same,outcome,[6],inactive
same,outcome,[7],inactive
same,outcome,[8],inactive
same,outcome,[9],inactive
same,outcome,[10],inactive
same,outcome,[11],inactive
same,outcome,[12],inactive
same,outcome,[13],inactive
same,outcome,[14],inactive
same,outcome,[15],inactive
same,outcome,[16],inactive
same,outcome,[17],inactive
FC(F)(F)C(F)(F)C(F)(F)C(F)(F)C(F)(F)C(F)(F)CC1CO1 (stereo unspecified),outcome,[1],inactive
same,outcome,[2],inactive
same,outcome,[3],inactive
same,outcome,[4],inactive
same,outcome,[5],inactive
same,outcome,[6],inactive
same,outcome,[7],inactive
same,outcome,[8],inactive
same,outcome,[9],inactive
same,outcome,[10],inactive
same,outcome,[11],inactive
same,outcome,[12],inactive
same,outcome,[13],inactive
same,outcome,[14],inactive
same,outcome,[15],inactive
same,outcome,[16],inactive
same,outcome,[18],inactive
same,outcome,[17],inactive
same,outcome,[19],inactive
FC(F)(F)C(F)(F)C(F)(F)C(F)(F)C(F)(F)C(F)(F)C(F)(F)C(F)(F)F,outcome,[1],inactive
same,outcome,[2],inactive
same,outcome,[3],inactive
same,outcome,[4],inactive
same,outcome,[5],inactive
same,outcome,[6],inactive
same,outcome,[7],inactive
same,outcome,[8],inactive
same,outcome,[9],inactive
same,outcome,[10],inactive
same,outcome,[11],inactive
same,outcome,[12],inactive
same,outcome,[13],inactive
same,outcome,[14],inactive
same,outcome,[15],inactive
same,outcome,[16],inactive
same,outcome,[18],inactive
same,outcome,[17],inactive
same,outcome,[20],inactive
same,outcome,[19],inactive
CCCCCCS,outcome,[1],inactive
same,outcome,[2],inactive
same,outcome,[3],inactive
same,outcome,[4],inactive
same,outcome,[5],inactive
same,outcome,[6],inactive
same,outcome,[7],inactive
same,outcome,[8],inactive
same,outcome,[9],inactive
same,outcome,[10],inactive
same,AC50,[11],68.8 µM (active)
same,outcome,[12],inactive
same,outcome,[13],inactive
same,outcome,[14],inactive
same,outcome,[15],inactive
same,outcome,[16],inactive
same,outcome,[17],inactive
same,outcome,[19],inactive
CS(C)(=O)=O,outcome,[1],inactive
same,outcome,[2],inactive
same,AC50,[3],4.43 µM (active)
same,outcome,[4],inactive
same,outcome,[5],inactive
same,outcome,[6],inactive
same,outcome,[7],inactive
same,outcome,[8],inactive
same,outcome,[9],inactive
same,outcome,[10],inactive
same,outcome,[11],inactive
same,outcome,[12],inactive
same,outcome,[13],inactive
same,outcome,[14],inactive
same,outcome,[15],inactive
same,outcome,[16],inactive
same,outcome,[18],inactive
same,outcome,[17],inactive
c1ccc(B(c2ccccc2)c2ccccc2)cc1,outcome,[1],inactive
same,outcome,[2],inactive
same,AC50,[3],5.22 µM (active)
same,outcome,[4],inactive
same,AC50,[5],71.5 µM (active)
same,outcome,[6],inactive
same,outcome,[7],inactive
same,outcome,[8],inactive
same,outcome,[9],inactive
same,outcome,[10],inactive
same,outcome,[11],inactive
same,outcome,[12],inactive
same,outcome,[13],inactive
same,AC50,[14],20.7 µM (active)
same,outcome,[15],inactive
same,AC50,[16],5.7 µM (active)
same,outcome,[18],inactive
same,AC50,[17],31.7 µM (active)
same,outcome,[20],inactive
same,outcome,[19],inactive
Cc1cc(C)cc(O)c1,outcome,[1],inactive
same,outcome,[2],inactive
same,AC50,[3],64.5 µM (active)
same,outcome,[3],inactive
same,outcome,[4],inactive
same,outcome,[5],inactive
same,outcome,[6],inactive
same,outcome,[7],inactive
same,outcome,[8],inactive
same,outcome,[9],inactive
same,outcome,[10],inactive
same,outcome,[11],inactive
same,outcome,[12],inactive
same,outcome,[13],inactive
same,outcome,[14],inactive
same,outcome,[16],inactive
same,outcome,[18],inactive
same,outcome,[17],inactive
same,outcome,[19],inactive
